Experimental data from PubChem BioAssay (NCI).
Compounds without any hit were thinned out: in the full panel of roughly 79,000, 15% have a hit. Activity calls are given as the source filed them. Rule as the data show it: active = growth inhibition above about 70%; inactive = the rest.

How the values were obtained:
[1] = NCI Yeast Anticancer Drug Screen. Data for the rad52 strain (AID 147);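 also: 0% = growth of vehicle-treated control cultures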; settings: S. cerevisiae rad52 mutant growth inhibition, active compounds read high
In short: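 Yeast strain carrying a DNA damage repair alteration was exposed to test compounds. Growth inhibition was measured relative to vehicle-treated controls.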

[2] = NCI Yeast Anticancer Drug Screen. Data for the wt1 strain (AID 149);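 also: 0% = growth of vehicle-treated wt1 cultures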; settings: S. cerevisiae wt1 strain (SPY 50644) growth inhibition, active compounds read high
In short: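 Using yeast strain wt1, compound-induced growth inhibition was determined against vehicle-treated cultures.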

[3] = NCI Yeast Anticancer Drug Screen. Data for the rad50EPP+ strain (AID 151);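 also: 0% = growth of vehicle-treated control cultures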; settings: S. cerevisiae rad50 mutant strain, active compounds read high
In short: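 Yeast strain carrying rad50 alteration (rad50EPP+) exposed to compounds; growth inhibition measured relative to vehicle-treated controls.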

[4] = NCI Yeast Anticancer Drug Screen. Data for the rad50 strain (AID 155);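 also: 0% = growth of vehicle-only cultures of the same strain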; settings: S. cerevisiae rad50 strain growth inhibition, active compounds read high
In short: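 Relative growth inhibition (compound vs vehicle) was measured in yeast with a defined repair-gene alteration.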

[5] = NCI Yeast Anticancer Drug Screen. Data for the mec2-1 strain (AID 157); settings: S. cerevisiae mec2-1 strain, active compounds read high
In short: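 mec2-1 yeast strain, carrying an alteration in DNA damage repair or cell cycle control, was exposed to compounds; growth inhibition was measured relative to vehicle-treated controls.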

[6] = NCI Yeast Anticancer Drug Screen. Data for the rad14 strain (AID 159);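 also: 0% = growth of vehicle-treated control cultures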; settings: S. cerevisiae rad14 strain growth inhibition, active compounds read high
In short: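 Screen for anticancer potential: a yeast strain altered in DNA damage repair is grown with compound, and reduced growth is quantified against vehicle controls.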

[7] = NCI Yeast Anticancer Drug Screen. Data for the sgs1 mgt1 strain (AID 161);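 also: 0% = growth of cultures given vehicle only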; settings: S. cerevisiae sgs1 mgt1 strain, active compounds read high
In short: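 Growth of a repair-deficient yeast mutant was monitored after compound treatment and expressed as inhibition relative to vehicle-treated cultures.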

[8] = NCI Yeast Anticancer Drug Screen. Data for the CLN2oe strain (AID 163);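 also: 0% = growth of vehicle-only control cultures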; settings: S. cerevisiae CLN2oe strain, active compounds read high
In short: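 Yeast cells carrying a defined cell-cycle control alteration were exposed to test compounds. Growth inhibition was scored against vehicle-treated control cultures.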

[9] = NCI Yeast Anticancer Drug Screen. Data for the cln2 rad14 strain (AID 165);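 also: 0% = growth equal to vehicle treated cultures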; settings: S. cerevisiae cln2 rad14 strain, active compounds read high
In short: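 Yeast carrying cln2 and rad14 alterations (cell cycle control and DNA damage repair) were exposed to compounds. Growth inhibition was measured against vehicle-treated controls.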

[10] = NCI Yeast Anticancer Drug Screen. Data for the bub3 strain (AID 167); settings: S. cerevisiae bub3 mutant strain, active compounds read high
In short: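 Screening used yeast with an engineered genetic alteration affecting cell cycle control. Compound-exposed cultures were compared with vehicle cultures, and reduced growth was taken as inhibition.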

[11] = NCI Yeast Anticancer Drug Screen. Data for the wt2 strain (AID 169);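 also: 0% = growth of vehicle-treated yeast cultures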; settings: S. cerevisiae wt2 strain growth inhibition, active compounds read high
In short: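 Yeast cells were exposed to test compounds, and growth inhibition was measured relative to vehicle-treated controls.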

[12] = NCI Yeast Anticancer Drug Screen. Data for the mlh1 strain (AID 171);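 also: 0% = growth of vehicle-treated control cultures of the same strain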; settings: S. cerevisiae mlh1 strain growth inhibition, active compounds read high
In short: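 Yeast carrying a defined genetic alteration in DNA damage repair or cell cycle control were exposed to test compounds. Growth inhibition was measured relative to vehicle-treated controls.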

[13] = NCI Yeast Anticancer Drug Screen. Data for the sgs1 strain (AID 173);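 also: 0% = growth of vehicle-only control cultures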; settings: S. cerevisiae sgs1 mutant, active compounds read high
In short: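 Yeast mutant strains carrying defined defects in DNA damage repair or cell cycle control were exposed to test compounds. Growth inhibition was scored against vehicle-treated controls.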

[14] = NCI Yeast Anticancer Drug Screen. Data for the mlh1 rad18 strain (AID 175); settings: S. cerevisiae mlh1 rad18 strain growth inhibition, active compounds read high
In short: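 Growth inhibition of the yeast strain was measured after compound exposure and expressed relative to vehicle-treated controls. The strain carries defined defects in DNA damage repair.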

[15] = NCI Yeast Anticancer Drug Screen. Data for the rad18 strain (AID 177); settings: S. cerevisiae rad18 mutant growth inhibition, active compounds read high
In short: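 Yeast carrying a defined DNA damage repair alteration were exposed to compounds. Growth inhibition was expressed relative to vehicle-treated controls.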

[16] = at 5.0 µM (retest, dose inferred, filed as 0.5)
[17] = at 50.0 µM (retest, dose inferred, filed as 5.0)

Measured: growth inhibition

CCOC(=O)C1([Se]c2ccccc2)CCCC1=O (stereo not drawn)
inactive: [1]; at 1.2 µM 11% | [1]; at 3.7 µM 28% | [1]; at 11.0 µM 40% | [1]; at 33.0 µM 53% | [2]; at 1.2 µM 16% | [2]; at 3.7 µM 19% | [2]; at 11.0 µM 24% | [2]; at 33.0 µM 50% | [3]; at 1.2 µM -7% | [3]; at 3.7 µM 14% | [3]; at 11.0 µM 44% | [4]; at 1.2 µM 17% | [4]; at 3.7 µM 15% | [4]; [16] 16% | [4]; at 11.0 µM 23% | [4]; at 33.0 µM 44% | [4]; [17] 63% | [5]; at 1.2 µM 1% | [5]; at 3.7 µM -6% | [5]; [16] -18% | [5]; at 11.0 µM 9% | [5]; at 33.0 µM 30% | [5]; [17] 43% | [5]; at 100.0 µM -11% | [6]; at 1.2 µM -9% | [6]; at 3.7 µM 1% | [6]; at 11.0 µM -11% | [6]; at 33.0 µM 25% | [7]; [16] -3% | [7]; [17] 59% | [8]; at 1.2 µM 2% | [8]; at 3.7 µM 6% | [8]; at 11.0 µM 16% | [8]; at 33.0 µM 11% | [8]; at 100.0 µM 68% | [9]; [16] 14% | [9]; [17] 52% | [10]; at 1.2 µM -4% | [10]; at 3.7 µM 0% | [10]; [16] 10% | [10]; at 11.0 µM -13% | [10]; at 33.0 µM 13% | [11]; at 1.2 µM 2% | [11]; at 3.7 µM 21% | [11]; at 11.0 µM 22% | [11]; at 33.0 µM 49% | [12]; at 1.2 µM 8% | [12]; at 3.7 µM 6% | [12]; at 11.0 µM 33% | [12]; at 33.0 µM 58% | [13]; at 1.2 µM 22% | [13]; at 3.7 µM 42% | [13]; at 11.0 µM 56% | [14]; [16] 34% | [15]; at 1.2 µM 9% | [15]; at 3.7 µM 21% | [15]; at 11.0 µM 30% | [15]; at 33.0 µM 65%
active: [1]; at 100.0 µM 92% | [2]; at 100.0 µM 91% | [3]; at 33.0 µM 87% | [3]; at 100.0 µM 96% | [4]; at 50.0 µM 84.2% | [4]; at 100.0 µM 92% | [5]; at 50.0 µM 71.8% | [6]; at 100.0 µM 94% | [7]; at 50.0 µM 84.2% | [9]; at 50.0 µM 73.2% | [10]; [17] 82% | [10]; at 50.0 µM 81.2% | [10]; at 100.0 µM 90% | [11]; at 100.0 µM 88% | [12]; at 100.0 µM 83% | [13]; at 33.0 µM 75% | [13]; at 100.0 µM 97% | [14]; [17] 87% | [14]; at 50.0 µM 76.6% | [15]; at 100.0 µM 91%
